An excerpt weighted towards active compounds, which were near 4% of everything screened.
D1 PAM = Potentiators of Human D1 Dopamine Receptor: qHTS. AID 504651, 2011. hit rate 0.036% among 360,000. potentiation, % at 10 µM. D(1A) dopamine receptor (Homo sapiens), P21728. HEK293 TREx D1 cells, calcium flux, dopamine EC20 potentiation; in the data active = potentiation above about 30%
Target sequence (P21728 whole entry, looked up): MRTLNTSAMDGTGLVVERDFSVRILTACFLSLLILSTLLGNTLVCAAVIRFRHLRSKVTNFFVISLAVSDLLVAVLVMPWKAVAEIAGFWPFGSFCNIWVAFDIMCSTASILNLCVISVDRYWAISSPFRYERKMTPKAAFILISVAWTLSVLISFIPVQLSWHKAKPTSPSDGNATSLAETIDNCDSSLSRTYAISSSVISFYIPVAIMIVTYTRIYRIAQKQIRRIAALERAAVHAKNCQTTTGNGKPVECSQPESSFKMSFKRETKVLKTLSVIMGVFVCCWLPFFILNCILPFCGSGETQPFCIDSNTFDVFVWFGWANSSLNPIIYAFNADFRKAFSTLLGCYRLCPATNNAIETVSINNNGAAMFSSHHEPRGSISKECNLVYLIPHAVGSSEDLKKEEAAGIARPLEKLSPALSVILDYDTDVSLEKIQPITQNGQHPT
TRHR ag = qHTS for Small Molecule Agonists and Allosteric Enhancers of Human TRH Receptor: Primary Screen for Agonists; Thyrotropin-releasing hormone receptor (Homo sapiens), P34981; hit rate 0.18% among 360,000; TRHR cells, calcium flux fluo-8, FDSS agonist mode; activation, % at 2 µM
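TRHR-expressing cells, plated overnight in medium with 10% serum, were loaded with fluo-8 calcium dye at room temperature. After a 10 s baseline, library compound was pin-added and calcium release was recorded kinetically (ex 480/em 530) as agonist response.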
TRHR PAM = qHTS for Small Molecule Agonists and Allosteric Enhancers of Human TRH Receptor: Primary Screen for Enhancers; Thyrotropin-releasing hormone receptor (Homo sapiens), P34981; TRHR cells, fluo-8 calcium fluorescence, EC20 TRH enhancement; enhancement, % at 2 µM; hit rate 0.66% among 360,000; AID 493056, 2011; in the data active = enhancement above about 30%
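Enhancer read-out: after compound pinning and an initial kinetic agonist-mode read, an EC20 of TRH (10 nM final) was injected and fluo-8 calcium signal (Ex 480/Em 530) followed at 1 s/cycle for 100 cycles in TRHR-expressing cells.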
D1 agonist = Allosteric Agonists of the Human D1 Dopamine Receptor: qHTS | D(1A) dopamine receptor (Homo sapiens), P21728 | HEK293 T-REx D1 cells, calcium flux, agonist mode | activation, % at 2 µM | hit rate 1% among 360,000
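Inducible HEK293 T-REx D1 cells, force-coupled to calcium signalling, were plated at 4000 cells/well with tetracycline and held overnight at 30 C. After no-wash calcium dye loading, compound-evoked calcium rise over 180 s flagged agonists.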
GRP78 ERSR act = qHTS for Inducers of the Endoplasmic Reticulum Stress Response (ERSR) in Human Glioma: qHTS. hit rate 0.02% among 420,000. Potency, µM, most hits filed as activators. U87-MG GRP78 promoter luciferase reporter, 16 h. AID 602332, 2012; active = well fitted activation curve with a large enough effect; also: series mostly up to about 76 µM; nearly all actives have a fitted effect of over 35% in size
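Stably transfected U87-MG glioma cells carrying a GRP78-based luciferase sensor; 16 h compound incubation. Luminescence end-point read 10 min after Bright-Glo addition at room temperature.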
D1 antagonist = Antagonist of Human D 1 Dopamine Receptor: qHTS; D(1A) dopamine receptor (Homo sapiens), P21728; HEK293 TREx D1 cells, calcium flux, dopamine EC80; active compounds read low; activity change, negative = inhibition, % at 10 µM; hit rate 3.2% among 360,000; AID 504652, 2011; in the data active = activity change below about -30%
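Antagonism measured as reduced calcium response to an EC80 dopamine addition following 180 s compound pre-read; cells were inducible HEK293 Trex D1 plated overnight at 30 C, read kinetically at 1 cycle/sec.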
Of the large screens only hits and unclear results are named; the others gave an inactive call; ! = not active in a repeat. Rule as the data show it, unless noted: active = activation above about 30%; inactive = the rest.

CCCN1C(=O)/C(=C/c2ccc(N3CCCC3)c(C)c2)NC1=S	none (no result: D1 PAM, TRHR ag, TRHR PAM, D1 agonist, D1 antagonist)
CCOC(=O)c1c(C)[nH]c(NC(=O)NNC(=O)c2ccccc2Cl)c1C	D1 antagonist -31
O=C(CCN1CCN(c2ccccc2)CC1)NNC(=O)Cc1ccc(Br)cc1	D1 antagonist -39
CC(=O)N1CCN(S(=O)(=O)c2cccc(C(=O)OCC(=O)N(CCC#N)c3ccc(F)cc3)c2)CC1	none
Cc1[nH]n(-c2ccccc2)c(=O)c1N=Nc1ccc2c(c1)OCO2	D1 antagonist -35
O=C(Nc1nc2ccccc2s1)c1ccc(S(=O)(=O)N2CCCC2)cc1	D1 antagonist -46
O=C(NC1CCCCC1)c1cccc(OCc2ccccc2)c1	D1 agonist 37
COc1ccc2cc(CN(C(=O)Nc3ccccc3OC)C3CCCC3)c(=O)[nH]c2c1	D1 antagonist -33.2
Cc1ccc(F)cc1NC(=O)Cn1c(=O)nc(-c2ccccc2F)c2cc(Cl)ccc21	none
COC(=O)c1ccccc1-c1cc(C)cc2c1OC(CNC(=O)C1CCCO1)C2 (configuration not stated)	none (no result: D1 PAM, TRHR ag, TRHR PAM, D1 agonist, D1 antagonist)
Cc1nn(CC(=O)OCC(=O)NC(C)c2ccccc2)c(C)c1[N+](=O)[O-] (configuration not stated)	D1 antagonist -34
Nc1ncnc2c1ncn2[C@@H]1O[C@H](COP(=O)(O)O)[C@@H](O)[C@@H]1O	none (no result: D1 PAM, TRHR ag, TRHR PAM, D1 agonist, D1 antagonist)
CCC(C(=O)OCC(=O)Nc1ccc(F)cc1)c1ccccc1 (configuration not stated)	none
N#CC1=C(N)Oc2ccc3ccc(O)cc3c2C1c1cccnc1 (configuration not stated)	D1 antagonist -76
O=C(O)c1ccc(Cl)c(NCc2ccncc2)c1	none
COc1ccc(CNC(=O)CN(c2ccccc2)S(=O)(=O)N(C)C)cc1	D1 antagonist -32.2!
COc1ccccc1OCCNC(=O)C(CCSC)NC(=O)c1ccccc1Cl (configuration not stated)	none
CC1=C(C(=O)OC(C)C)C(c2ccncc2)n2ncnc2N1 (configuration not stated)	none
CCC(C(=O)Nc1ccc(C(C)=O)cc1)n1c(C)c2cnn(-c3ccccc3)c(=O)c2c1C (configuration not stated)	D1 agonist 51
COc1ccc(C(=O)c2sc(Nc3cccc(OC)c3)c(C(=O)Nc3cccc(C)c3C)c2N)cc1	D1 agonist 71, GRP78 ERSR act 13µM, D1 antagonist -51
Cc1cccc(NC(=O)c2ccc(COc3ccccc3)o2)n1	none
CCOc1ccc(NC(=O)CSc2nc(-c3cccs3)cc(C(F)(F)F)c2C#N)cc1	none
COc1cccc(N2CCN(C(=O)c3cccc(NC(=O)c4nsc5ccccc45)c3)CC2)c1	none
CSCC[C@H](NC(=O)[C@@H](Cc1ccc(O[S+](=O)([O-])O)cc1)NC(=O)[C@H](N)CC(=O)O)C(=O)NCC(=O)N[C@@H](Cc1c[nH]c2ccccc12)C(=O)N[C@H](CCSC)C(=O)N[C@H](CC(=O)O)C(=O)N[C@@H](Cc1ccccc1)C(N)=O	none (no result: D1 PAM, TRHR ag, TRHR PAM, D1 agonist, D1 antagonist)
Cc1nc(N)c(Cc2ccccc2F)c(N)n1	D1 antagonist -35
CCC(=O)CC(NC(=O)OC)c1ccc(F)cc1 (configuration not stated)	none (no result: D1 PAM, TRHR ag, TRHR PAM, D1 agonist, D1 antagonist)
COCCNC(=O)C1(C)CCCN(Cc2sc(C)nc2C)C1 (configuration not stated)	none (no result: D1 PAM, TRHR ag, TRHR PAM, D1 agonist, D1 antagonist)
Cc1ccc(C(=O)C[n+]2cccc3cccc(O)c32)cc1	none (no result: D1 PAM, TRHR ag, TRHR PAM, D1 agonist, D1 antagonist)
CN1CCN(c2ccc(CNS(=O)(=O)c3ccccc3)cc2)CC1	D1 antagonist -35
COc1ccccc1C(CNC(=O)CNC(=O)c1ccc(Cl)c(Cl)c1)N1CCCC1 (configuration not stated)	D1 antagonist -38 (no result: D1 PAM)
C#C[C@]1(O)CC[C@H]2[C@H]3CCC4=Cc5oncc5C[C@]4(C)[C@@H]3CC[C@]21C	none (no result: D1 PAM, TRHR ag, TRHR PAM, D1 agonist, D1 antagonist)
COC(=O)c1sc(=S)n(-c2cccc(Cl)c2)c1N	D1 antagonist -34
Cc1nc2cc3ccccc3cc2n1C	none
